In the library only some 1.2% were active in any assay of this set; here they are far more common.
KCNH2 3.1 inh: inhibitors of human KCNH2 3.1 potassium channel isoform; 0.95% of 340,000 active; U2OS KCNH2 3.1, thallium flux FluxOr; stronger effect = lower value; activity change, % (tested at about 1.8 µM);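 active = maximum activity change below -70%; inconclusive = maximum activity change from -70% to -50%; inactive = maximum activity change above -50%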;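 also: thallium influx rate constant from kinetic fluorescence after stimulation buffer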
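Thallium flux read-out: FluxOr dye with Red40 quencher in HBSS/HEPES, 45 min at RT. Rate constants from kinetic reads were normalized to positive and negative DMSO controls. Cells: U2OS virally expressing the 3.1 isoform.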
Luc counter: counter-screen: inhibitors of Kinase-Glo firefly luciferase | Q27757 | Kinase-Glo luciferase, ATP luminescence, 8 min | Potency, µM (doses to about 38.3 µM), hits mostly inhibitors | 0.28% of 200,000 active; active = well fitted inhibition curve with a large enough effect; inconclusive = small, poorly fitted or top-dose-only effect; also: nearly all actives have a fitted effect of over 60% in size
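Kinase-Glo luciferase light output from ATP and luciferin was measured with 10 uM ATP, within the enzyme's linear range. Buffer: 50 mM imidazole pH 7.2, 50 mM KCl, 7 mM MgCl2, 0.01% Tween 20, 0.05% BSA; luminescence read after 8 min at ambient temperature.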
hERG WT inh: KCNH2 (human, wildtype) channel inhibition; activity change, % at 1.84 µM; AID 720551; 0.37% of 340,000 active; Q12809; U2OS, BacMam KCNH2, thallium flux FluxOr; stronger effect = lower value;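 active = maximum activity change below -70%; inconclusive = maximum activity change between -70% and -50%; inactive = maximum activity change above -50%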
Target sequence (Q12809 whole entry, looked up): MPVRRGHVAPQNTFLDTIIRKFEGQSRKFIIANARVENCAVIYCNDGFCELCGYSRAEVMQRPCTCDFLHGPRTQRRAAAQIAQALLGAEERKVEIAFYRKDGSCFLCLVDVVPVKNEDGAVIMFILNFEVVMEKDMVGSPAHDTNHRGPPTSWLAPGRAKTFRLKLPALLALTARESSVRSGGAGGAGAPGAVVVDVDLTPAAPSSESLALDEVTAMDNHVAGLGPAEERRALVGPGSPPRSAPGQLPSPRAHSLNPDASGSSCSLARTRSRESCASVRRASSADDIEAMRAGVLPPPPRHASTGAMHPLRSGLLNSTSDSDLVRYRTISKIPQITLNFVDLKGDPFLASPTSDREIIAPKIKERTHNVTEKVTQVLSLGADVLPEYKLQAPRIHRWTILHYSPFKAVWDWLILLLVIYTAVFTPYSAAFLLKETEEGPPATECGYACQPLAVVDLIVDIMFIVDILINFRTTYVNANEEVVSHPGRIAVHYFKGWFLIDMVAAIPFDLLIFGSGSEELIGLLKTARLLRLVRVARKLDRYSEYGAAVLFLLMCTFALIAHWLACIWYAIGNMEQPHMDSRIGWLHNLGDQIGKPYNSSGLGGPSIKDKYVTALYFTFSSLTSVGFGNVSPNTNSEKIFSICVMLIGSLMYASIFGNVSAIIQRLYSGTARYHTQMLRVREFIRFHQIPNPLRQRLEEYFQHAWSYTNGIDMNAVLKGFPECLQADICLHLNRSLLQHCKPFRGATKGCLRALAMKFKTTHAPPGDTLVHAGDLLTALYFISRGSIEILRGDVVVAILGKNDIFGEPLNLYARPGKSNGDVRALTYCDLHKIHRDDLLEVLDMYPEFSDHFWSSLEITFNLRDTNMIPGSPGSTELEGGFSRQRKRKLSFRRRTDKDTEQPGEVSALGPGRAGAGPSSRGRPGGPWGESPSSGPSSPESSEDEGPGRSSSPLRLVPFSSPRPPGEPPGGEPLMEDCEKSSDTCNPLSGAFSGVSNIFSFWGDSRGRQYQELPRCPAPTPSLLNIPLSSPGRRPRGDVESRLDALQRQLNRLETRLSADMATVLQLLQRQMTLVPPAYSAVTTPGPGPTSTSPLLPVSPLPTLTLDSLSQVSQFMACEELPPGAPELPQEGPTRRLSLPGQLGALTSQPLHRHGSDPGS
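U2OS cells transduced with wild-type KCNH2 virus are loaded with FluxOr dye for 45 min, and thallium flux is measured in kinetic reads before and after stimulation buffer. Rate constants are normalized to DMSO controls.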
A number is an active result; i = inactive; ? = inconclusive; nt = not tested or not shown; [ ] = another dose, or the depositor's remark.

SMILES	KCNH2 3.1 inh	Luc counter	hERG WT inh
C[C@H](c1ccccc1)N1CCN([C@@H](C)c2ccccc2)CC1	nt	i[7.66 µM]	nt
Cc1ccc(NC(=[OH+])c2cc3ccccc3cc2O)c(C)c1.Cc1ccc(NC(=[OH+])c2cc3ccccc3cc2O)c(C)c1.[Ni]	nt	i[7.66 µM]	nt
O=C(O)CN1CCN(CC(=O)O)CC(=O)[O][Hg][O]C(=O)C1	nt	i[7.66 µM]	nt
OC(CN1CC=C(c2ccccc2)CC1)c1ccccc1 (stereo unspecified)	i	nt	i
COC(=O)C1=C(c2ccc(F)cc2OCc2ccccc2)C[C@@H]2CC[C@H]1N2C(=O)NCc1ccc(N(C)C)cc1	i	nt	i
CCOC(=O)[C@]12Cc3cc(C)ccc3[C@H]1N(Cc1ccccc1)C(=O)c1ccccc12	-72.4	nt	i
CN[C@H](Cc1ccccc1)c1cccc(OC)c1O	nt	i[7.66 µM]	nt
CCOC(=O)[C@]12Cc3cc(OC)ccc3[C@H]1N(Cc1ccccc1)C(=O)c1ccccc12	i	nt	i
C[C@H]1C2C=C[C@H]1[C@@H](C(=O)O)[C@@H]2c1c2ccc(=O)c(O)c-2oc2c(O)c(O)ccc12	nt	i[7.66 µM]	nt
COc1cc2c(cc1OC)[C@@]13CCN4C=C5CCO[C@H]6CC(=O)N2[C@@H]1C6[C@H]5C[C@H]43 (stereo partly specified)	nt	i[7.66 µM]	nt
CCn1c(O)c(/C=N/NC(=O)c2ccccc2)c(=O)[nH]c1=S	i	nt	i
COc1ccccc1N1CCN(Cc2ccccc2Cl)CC1	i	i	i
FC(F)(F)c1ccc2c(c1)nnn2C1CCN(Cc2nnnn2Cc2ccccc2)CC1	-76.1	i	i
Cc1ccc(Cn2nnnc2CN2CCC(n3nnc4cc(C(F)(F)F)ccc43)CC2)cc1	-92.8	i	?
COc1cccc(CNCCc2c[nH]c3ccccc23)c1	i	nt	i
Fc1ccc2c(c1)nnn2C1CCN(Cc2nnnn2C2CCCCC2)CC1	i	i	i
Cc1nc2cc(C(F)(F)F)ccc2n1C1CCN(Cc2nnnn2CCc2ccccc2)CC1	-80.6	i	i
CCCCC[CH2][Hg][S]C1=C2N=CNC2NC(N)=N1 (stereo unspecified)	nt	i[7.66 µM]	nt
C[C@@](Br)(C(=O)O)[C@H](Br)C(=O)O	nt	i[7.66 µM]	nt
O=S(=O)(NCCO)c1cc[c]([Sb])cc1	nt	i[7.66 µM]	nt
COC(=O)C1=C(c2ccc(F)cc2OCc2ccccc2)C[C@@H]2CC[C@H]1N2C(=O)NCCOc1ccccc1	i	nt	i
COc1ccc(CN(CCc2c[nH]c3ccccc23)Cc2ccc(OC)cc2)cc1	-106.2	nt	i
C[C@@H]1CC[C@@H]2N(C1)C[C@H]1[C@@](O)([C@H](O)C[C@]3(O)[C@H]4CC[C@H]5[C@]6(O)O[C@]4(C[C@]13O)[C@@]5(C)CC[C@@H]6O)[C@@]2(C)O	nt	i[7.66 µM]	nt
CCN1/C(=C\C=C\C2=[N+](CC)c3ccccc3C2(C)C)C(C)(C)c2ccccc21	?	?	-208.0
COC(=O)C1=C(c2ccc(F)cc2OCc2ccccc2)C[C@@H]2CC[C@H]1N2C(=O)NCCOc1ccc(OC)cc1	-86.5	nt	i
SMILES	KCNH2 3.1 inh	Luc counter	hERG WT inh
C[As+](C)(c1ccc(Br)c([N+](=O)[O-])c1)c1ccc(Br)c([N+](=O)[O-])c1.O=[N+]([O-])O	nt	i[7.66 µM]	nt
COc1ccccc1N1CCN(Cc2ccc(Br)cc2)CC1	-75.8	nt	i
C/C=C(/C)C(=O)O[C@H]1C(C)=C2C([C@@H]1OC(=O)CCCCCCC)[C@@](C)(OC(C)=O)C[C@@H](OC(=O)CCC)[C@@]1(O)[C@H]2OC(=O)[C@@]1(C)O (stereo partly specified)	nt	i	nt
Cc1ccc(Cn2nnnc2CN2CCC(n3nnc4cc(C)ccc43)CC2)cc1	i	i	i
CCOC(=O)c1c(NC(=O)c2c(N)n(CCCOC)c3nc4ccccc4nc23)sc2c1CCCC2	-71.4	i	i
CCOCCCn1c(N)c(C(=O)Nc2sc3c(c2C(=O)OC)CCCC3)c2nc3ccccc3nc21	i	i	i
CC(C)CNCCc1ccccn1	nt	i[7.66 µM]	nt
COc1ccccc1-n1c(O)c(/C=N/NC(=S)Nc2ccccc2)c(=O)[nH]c1=S	-93.4	nt	i
OC(COCc1ccc(Cl)cc1)CN1CC=C(c2ccccc2)CC1 (stereo unspecified)	-112.3	i	?
O=C(O)C[C@H]1OCC=C2CN3CC[C@@]45C6=CC(=O)C(=O)C([N+](=O)[O-])=C6N[C@H]4[C@H]1[C@H]2C[C@@H]35	nt	i[7.66 µM]	nt
Cc1nc2cc(F)ccc2n1C1CCN(Cc2nnnn2CCc2ccccc2)CC1	i	i	i
COC(=O)C1=C(c2ccccc2OCc2ccccc2)C[C@@H]2CC[C@H]1N2C(=O)NCc1ccc(N(C)C)cc1	-115.9	nt	i
N#CCCCC[N+]12CN3CN(CN(C3)C1)C2	nt	i[7.66 µM]	nt
